# Assay results from PubChem BioAssay (NCATS).
# Inconclusive results are not listed. A call without a number means that no potency is given here. The source made the active and inactive calls. The call rests on the fitted dose curve; in most records, active means well fitted inhibition curve with a large enough effect; inconclusive means small, poorly fitted or top-dose-only effect; inactive means flat fitted curve, though single readings scatter.
# Experiment: P-glycoprotein substrates identified in KB-8-5-11 adenocarcinoma cell line, qHTS therapeutic library screen (AID 1346987); further: nearly all actives have a fitted effect of over 65% in size
# Settings: KB-8-5-11 (P-gp overexpressing) viability, CellTiter-Glo, 72 h; series mostly up to 44.5 µM
# Method in brief: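 Luminescence from CellTiter-Glo, read 5 min after addition, quantified survival of KB-8-5-11 (P-gp-overexpressing) cells exposed to compounds for 72 h. AC50 was derived from concentration-response curves.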
# Potency means the concentration at half of the fitted maximal effect.
row,SMILES,Potency
1,CCCc1cc(C)n(C)c(=O)c1CN(C)C(=O)c1cc(-c2ccc(N3CCN(C(C)C)CC3)nc2)cc2c1cnn2C(C)C,inactive
2,CC(=O)OC[C@]12[C@H](OC(C)=O)[C@H](OC(=O)c3ccccc3)[C@@H]3[C@@H](OC(C)=O)[C@]1(OC3(C)C)[C@H](C)C[C@H](OC(C)=O)[C@@H]2OC(=O)c1ccccc1,inactive
3,CCC(=O)N1CCOc2c(cc(-c3ccc(OC)c(OC)c3)cc2OC[C@H]2CCCN(C)C2)C1,inactive
4,Cc1cccc(C#Cc2cc(F)cc(C#N)c2)n1,inactive
5,CC(=O)O[C@H]1C[C@@](O)(C(C)C)[C@@H]2[C@@H](OC(=O)c3ccc(O)cc3)CC(C)=CC[C@@]12C,inactive
6,COC1C=C(C)C(O)(CO)C2(C)CCCC(C)(C)C12 (stereo not drawn),inactive
7,CC1(C(=O)Nc2ccc(F)nc2)CCCN1c1nc(Nc2cc(C3CC3)[nH]n2)c2cccn2n1 (stereo not drawn),2310 nM (active)
8,CN(C)CC#CCCC(=O)C(O)(c1ccccc1)C1CCC1 (stereo not drawn),inactive
9,O=C(O)C1=CO[C@@H](O[C@@H]2O[C@H](CO)[C@@H](O)[C@H](O)[C@H]2O)[C@@H]2C(CO)=CC[C@H]12,inactive
10,O=C(NCc1ccc(OC(F)(F)F)cc1)C1c2c(F)cccc2C(=O)N1CCc1ccccn1 (stereo not drawn),inactive
11,C/C=C/C=C/C(=O)O[C@@H]1C=C2COC(=O)[C@]2(O)[C@@]2(C)CCCC(C)(C)[C@H]12,inactive
12,COc1ccc(C2NC(=S)N3C(c4ccc(OC)c(OC)c4)NC(=S)N23)cc1OC (stereo not drawn),inactive
13,Cc1sc2c(c1C)C(c1ccc(Cl)cc1)=N[C@H](CC(=O)NCCCCNC(=O)COc1cccc3c1C(=O)N([C@H]1CCC(=O)NC1=O)C3=O)c1nnc(C)n1-2,inactive
